In the library only some 0.38% were active in any assay of this set; here they are far more common.
Rac1 act GTP bind – GTP binding modulators of activated mutant Rac1, primary screen, biochemical, bead-based flow cytometry, multiplex, fluorescent GTP; percent activity (GTP binding), % at 10 µM; GST-Rac1 activated beads; actives lie on both sides; 100% means binding = to untreated wells; AID 764, 2007; 0.11% of 190,000 active; Ras-related C3 botulinum toxin substrate 1 (Homo sapiens), P63000;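 active = GTP binding at least 20 percentage points away from the 100% baseline, in either direction, so actives lie on both sides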
Rac1 wt modul – wildtype Rac1 GTP binding modulators, primary screen, biochemical, GST-Rac1 beads, flow cytometry, multiplex; GTP binding activity (% of control), % at 10 µM; fluorescent GTP binding; actives lie on both sides; 0 = cold GTP competed, 100 = untreated; AID 757, 2007; 0.27% of 190,000 active;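 active = GTP binding activity at least 20 points away from the 100% control level, either lower or higher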
Rab7 wt GTP bind – modulators of GTP binding to Rab7, primary screen, biochemical, wildtype, multiplex bead flow cytometry; 0.055% of 190,000 active; GTP binding activity (percent of control), % at 10 µM; GST-Rab7 beads, fluorescent GTP binding; actives lie on both sides; untreated = 100%, excess cold GTP = 0%; Rab7 GTPase wild type (dog), Bodipy-FL-GTP binding;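 active = fluorescent GTP binding to Rab7 beads changed by at least 20 points from the 100% baseline, either direction, mostly lower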;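 note: median green fluorescence of bound Bodipy-FL-GTP per Rab7 bead population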
Rab2 wt GTP – modulators of GTP binding to Rab2A wildtype, primary screen, biochemical, dog, bead-based flow cytometry, multiplex | Ras-related protein Rab-2A (Canis lupus familiaris), P61105 | GST-Rab2 wt beads, Bodipy-GTP binding | GTP binding activity, % at 10 µM | 0.19% of 190,000 active | AID 760, 2007;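 active = GTP binding activity at least 20 points away from 100%, either lowered or raised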
Cdc42 wt – modulators of GTP binding to wildtype Cdc42, primary screen, biochemical, multiplex bead flow cytometry, Bodipy-GTP | percent activity (GTP binding), % at 10 µM | AID 761, 2007 | Cell division control protein 42 homolog (Homo sapiens), P60953 | 0.2% of 190,000 active | GST-Cdc42 beads; actives lie on both sides;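 active = percent activity GTP binding at least 20 points away from the 100% baseline, either down as inhibitor or up as activator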;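 note: median bead fluorescence of bound Bodipy-FL-GTP at 100 nM; below 100% means less GTP binding so inhibitor and above means activator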
Target sequence (P60953 whole entry, looked up): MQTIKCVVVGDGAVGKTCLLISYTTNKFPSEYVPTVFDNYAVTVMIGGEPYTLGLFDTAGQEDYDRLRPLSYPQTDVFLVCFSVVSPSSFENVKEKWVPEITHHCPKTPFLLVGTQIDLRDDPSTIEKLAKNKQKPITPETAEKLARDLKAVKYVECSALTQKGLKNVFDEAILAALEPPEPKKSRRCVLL
HRas wt GTP – modulators of GTP binding to HRas wildtype, primary screen, biochemical, bead-based flow cytometry, multiplex | GTPase HRas (Homo sapiens), P01112 | GTP binding activity, % at 10 µM | 0.14% of 190,000 active | AID 759, 2007 | GST-Ras wt beads, Bodipy-FL-GTP binding; actives lie on both sides;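 active = GTP binding activity at least 20% away from the 100% baseline, either lowered as inhibitor or raised as activator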
Target sequence (P01112 whole entry, looked up): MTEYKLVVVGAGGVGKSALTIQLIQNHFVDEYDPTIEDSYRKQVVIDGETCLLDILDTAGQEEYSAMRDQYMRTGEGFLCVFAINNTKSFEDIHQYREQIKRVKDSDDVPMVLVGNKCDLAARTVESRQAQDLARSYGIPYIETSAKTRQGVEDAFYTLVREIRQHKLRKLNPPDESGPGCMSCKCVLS
Each line names hits and unclear results; the compound was inactive in the other large screens; [ ] = another dose, or the depositor's remark.

N#Cc1c2nc3ccccc3nc2n2cc(NC(=O)c3ccc(F)cc3)ccc12	Rac1 wt modul 79, Rab2 wt GTP 77
OC(CNCCc1ccc(Cl)cc1)COc1ccc2ccccc2c1 (stereo unspecified)	Rac1 act GTP bind 77.0, Rab2 wt GTP 78.0, Cdc42 wt 77.0
COc1cc2c(-c3ccc(O)cc3)nc3c(c(C)nn3-c3ccccc3)c2cc1OC	none
O=C1/C(=C\c2ccc(-c3ccccc3Cl)o2)SC(=S)N1CC1CCCO1 (stereo unspecified)	Rac1 act GTP bind 59, Rac1 wt modul 59, Rab7 wt GTP bind 68, Rab2 wt GTP 62, Cdc42 wt 63, HRas wt GTP 55
O=C1CN(C(=O)COc2ccc(Br)cc2Br)c2ccccc2N1	none
CCOc1cc(NC(=S)NCCCN2CCOCC2)c(OCC)cc1NC(=O)C1CCCCC1	none
Cc1cccc(-c2nnc(NC(=O)c3ccc(N4C(=O)CCC4=O)cc3)s2)c1	none
COc1cc(/C=N/Nc2nc(C)nc3c2cnn3-c2ccccc2)ccc1O	Rac1 wt modul 70.0, Rab2 wt GTP 79.0, Cdc42 wt 77.0
Cc1cc(C)n(C(=O)CNC(=O)c2ccc3c(c2)OCCO3)n1	Rac1 act GTP bind 33, Rac1 wt modul 29, Rab7 wt GTP bind 20, Rab2 wt GTP 32, Cdc42 wt 34, HRas wt GTP 38
Cc1nnc2ccc(-c3cccc(NC(=O)c4ccc(Br)o4)c3)nn12	Rac1 wt modul 79.0
CC[N+]1(CC)CC2CCC(C)(C1)C2(C)C (stereo unspecified)	none
CCCCCCSc1nc(O)c(C2OC(=O)c3c2ccc(OC)c3OC)c(=O)n1-c1ccccc1 (stereo unspecified)	none
Nc1[nH]nc2ncc3cc4ccccc4nc3c12	Rac1 wt modul 68.0
CCN(CC)C(=S)SCC(=O)Nc1nc(=O)c2ccccc2s1	none
Cc1nccn1-c1cc(C(C)(C)C)nc2c(-c3ccccc3)cnn12	none
Cc1cc(C)n(C(=O)CNC(=O)C2COc3ccccc3O2)n1 (stereo unspecified)	none
CC(=O)c1ccc(N2CCN(C(=O)c3ccc4c(=O)n(-c5ccccc5)c(=O)[nH]c4c3)CC2)cc1	Rac1 wt modul 121[activator]
Cc1ccccc1C(=O)Nc1ccc2c(C#N)c3nc4ccccc4nc3n2c1	Rac1 wt modul 76.0, Rab2 wt GTP 76.0
Cc1cc2ncn(CCC(=O)NC3CCCC3)c2cc1C	none
COc1cc(/C=C/c2ccc3cccc([N+](=O)[O-])c3n2)ccc1OCC(=O)O	Rab2 wt GTP 69.0, Cdc42 wt 70.0, HRas wt GTP 72.0
COc1cc(/C=C2/C(C)=C(C#N)c3nc(N)c(C#N)c(C)c32)ccc1OCC(=O)O	none
CN1C(=O)N(C)c2ccc(C=O)c3cccc1c23	Rac1 wt modul 77.0
Cc1cccc(CN2CCN(C(=O)CCl)CC2)c1	none
Cc1c(C(=O)N2CCOCC2)oc2ccc(S(=O)(=O)N3CCCC3)cc12	none
CCOc1ccccc1C(=O)Nc1cccc(-c2ccc3nncn3n2)c1	Rac1 wt modul 73.0, Rab2 wt GTP 75.0, Cdc42 wt 73.0, HRas wt GTP 78.0
NS(=O)(=O)c1ccc(Nc2nc(-c3ccc(F)cc3)cs2)cc1	none
COc1ccc(N=C2SC(C(=O)N3CCN(c4ccccc4)CC3)CC(=O)N2C)cc1 (stereo unspecified)	none
COc1ccccc1OCCn1cc(C#N)c2ccccc21	none
O=C(C1=C[C@H](c2coc3ccccc3c2=O)C[C@H](OCCCCO)O1)N1CCOCC1	none
O=C(Nc1cccc(-c2ccc3nncn3n2)c1)c1ccco1	Rac1 wt modul 77.0
Cc1c(Cl)c([N+](=O)[O-])nn1Cc1ccc(C(=O)N/N=C\c2ccccn2)o1	Rac1 wt modul 75
Cc1ccc([N+](=O)[O-])cc1-c1ccc(/C=C(\C#N)c2[nH]nc(N)c2C#N)o1	Rac1 wt modul 79
CCOC(=O)c1cc(C(=O)OCC)c2ccccn2c1=O	Rab7 wt GTP bind 76.0, HRas wt GTP 79.0
O=c1c2ccccc2nc2ccc(NCc3ccco3)nn12	Rab2 wt GTP 79.0
Cc1ccc(/C=C/C(=O)c2ccccc(=O)c2O)cc1C	Rac1 act GTP bind 74.0, Cdc42 wt 78.0
CC1(C(=O)OCc2cc(=O)n3cc(Br)ccc3n2)CC1(Cl)Cl (stereo unspecified)	none
Cc1ccccc1-c1nnc(NC(=O)c2ccc(N3C(=O)CCC3=O)cc2)s1	Rac1 wt modul 130.0[activator]
Cc1cn2c(nc(=O)c3cccnc32)s1	Rac1 wt modul 76.0
CCCCNS(=O)(=O)c1ccc(NC(=O)Cc2ccc(OC)cc2)cc1	none
N#Cc1c(-c2cccc(Br)c2)cc(-c2ccco2)[nH]c1=O	Rac1 act GTP bind 76.0, Rac1 wt modul 75.0, Cdc42 wt 79.0
CCOc1ccc2nc(NC(=O)CSc3nc(-c4ccccc4)c(C#N)c(=O)[nH]3)sc2c1	Rac1 act GTP bind 78
N#Cc1c(=O)c2nc(NCCCO)ncc2n2c(=O)c3ccccc3[nH]c12	none
CCCCNC(=O)c1cc([N+](=O)[O-])[nH]n1	Rac1 wt modul 127[activator]
O=C1NN(c2ccccc2)C(=O)/C1=C/c1ccc(-c2ccc(Cl)c(C(=O)O)c2)o1	none
C=CCn1c(-c2csc(-c3ccc(Cl)cc3)n2)n[nH]c1=S	Rac1 wt modul 120[activator]
Nc1ccc(-c2cn3cccnc3n2)cc1	Rac1 wt modul 72.0, Rab2 wt GTP 78.0, Cdc42 wt 79.0, HRas wt GTP 78.0
N#CC(c1ccc(Cl)nn1)c1ccc(Cl)cc1Cl (stereo unspecified)	Rac1 wt modul 121.0[activator]
O=C(N/N=C/c1c(O)n(-c2ccccc2Cl)c(=O)c2ccccc12)c1cccnc1	none
Cc1ccc(NN2C(=O)C=C(c3ccccc3)C2=O)cc1	none
COCCOc1cc(-n2ccnc2SC)c(Cl)cc1Cl	none
O=C1C(=O)c2ccc(-c3ccccc3)cc2-c2ccccc21	none
O=C(NC1CCCCC1)c1cc([N+](=O)[O-])[nH]n1	Rac1 wt modul 127[activator]
O=C(O)c1cc(-c2ccc(/C=C3\NC(=O)N(c4ccc(Cl)cc4)C3=O)o2)ccc1Cl	Rac1 act GTP bind 77, Rac1 wt modul 74, Cdc42 wt 74
